Source: PubChem BioAssay
Shown are actives, neighbours in structure and some others; about 2.5% of the full set was active somewhere.
ULK1 primary: inhibitors of human ULK1 kinase; AlphaScreen Atg13 phosphorylation by ULK1, luminescence; inhibition, % at 5.96 µM; hit rate 1.9% among 30,000; in the data active = inhibition above about 43%;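 also: 0% = median of compound wells and 100% = no enzyme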
ASK1 primary: human ASK1 kinase inhibition, primary screen; Q99683; AlphaScreen MKK6 phosphorylation by ASK1, luminescence; inhibition, % at 7.44 µM; hit rate 0.99% among 22,000; in the data active = inhibition above about 35%;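 also: 0% = median of compound wells and 100% = no enzyme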
AlphaScreen intf: counter-screen for ASK1 inhibitors: AlphaScreen optical interference; shares compounds with ASK1 primary; AlphaScreen TruHits beads, signal interference counterscreen; IC50, µM; hit rate 20% among 220;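 active = IC50 of 10 µM or lower in the counterscreen; inactive = IC50 above 10 µM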;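 also: loss of AlphaScreen light from TruHits beads alone with no ASK1 enzyme present; potency of signal reduction so a low IC50 flags an assay artifact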
An asterisk follows results filed as active; ! = not confirmed by another sample.

Results for COc1cc2nc(Nc3nccc4ccccc34)nc(Nc3ccc(N4CCOCC4)cc3)c2cc1OC ?
ULK1 primary: 10; ASK1 primary: 36*; AlphaScreen intf: inactive

How did COc1cc(Nc2nc(-c3ccc(C(=O)NC4CC4)cc3)ncc2C)cc(OC)c1OC do in these assays?
ULK1 primary: 35; ASK1 primary: 21

What do the screens show for `Cc1cc(NCc2cccc(C(F)(F)F)c2)nc(Nc2ccc(N3CCOCC3)cc2)n1`?
ULK1 primary: -9; ASK1 primary: 40*!; AlphaScreen intf: 4.6*

Results for c1ccc2c(c1)CCN(c1cc(NCCN3CCOCC3)ncn1)C2 ?
ULK1 primary: 0; ASK1 primary: 3

How did O=C(Nc1ccccc1)c1ccccc1Nc1ccnc(Nc2ccc(N3CCOCC3)cc2)c1 do in these assays?
ULK1 primary: 2; ASK1 primary: 37*; AlphaScreen intf: >19

How did Cc1cc(Nc2ccccc2)nc(Nc2ccc(N3CCOCC3)cc2)n1 do in these assays?
ULK1 primary: -4; ASK1 primary: 19

How did Cc1cc(NCCOc2ccccc2)nc(-c2c(C)noc2C)n1 do in these assays?
ULK1 primary: -5; ASK1 primary: 1

What do the screens show for `COc1ccc(CCNC(=O)c2csc(Nc3ccccn3)n2)cc1`?
ULK1 primary: 2; ASK1 primary: -24

Results for c1ccc(OCCNc2nc(N3CCN(Cc4ccc5c(c4)OCO5)CC3)nc3c2ncn3C2CCCCC2)cc1 ?
ULK1 primary: 16; ASK1 primary: 39*; AlphaScreen intf: >20

Results for O=C1Cc2cc(Nc3ccnc(Nc4ccc(N5CCOCC5)cc4)c3)ccc2N1 ?
ULK1 primary: 19; ASK1 primary: 18

How did COc1cnc(Nc2ccc(N3CCOCC3)cc2)nc1Nc1ccc(N2CCOCC2)cc1 do in these assays?
ULK1 primary: 17; ASK1 primary: -2

How did CC(=O)Nc1ccc(Nc2nc(-c3cccc(C(C)=O)c3)nc3c2ncn3C(C)C)cc1 do in these assays?
ULK1 primary: 34; ASK1 primary: 18

How did O=C(/C=C/c1ccccc1Cl)Nc1ccc2[nH]ncc2c1 do in these assays?
ULK1 primary: -7; ASK1 primary: -10

How did COc1cc2nc(Nc3ccccc3)nc(NCCOc3ccccc3)c2cc1OC do in these assays?
ULK1 primary: -18; ASK1 primary: -6

How did COc1ccc(-c2nc3c(NCCOc4ccccc4)ncnc3n2C(C)C)cc1 do in these assays?
ULK1 primary: -6; ASK1 primary: -2

How did NC(=O)c1cnccc1Nc1ccnc(Nc2ccc(N3CCOCC3)cc2)c1 do in these assays?
ULK1 primary: 44*; ASK1 primary: 8

Results for O=C(Nc1ccc2c(c1)OCO2)c1ccc2nc(Nc3ccncn3)sc2c1 ?
ULK1 primary: 12; ASK1 primary: 16

Results for Cc1cc(NC2CC2)nc(Nc2ccc(N3CCOCC3)cc2)n1 ?
ULK1 primary: 5; ASK1 primary: 7

What do the screens show for `COc1cc(Nc2ncc(C)c(Nc3cc(OC)c(OC)c(OC)c3)n2)cc(OC)c1OC`?
ULK1 primary: 28; ASK1 primary: 20

Results for COc1cc2nc(-c3csc4ccccc34)nc(Nc3ccc(N4CCOCC4)cc3)c2cc1OC ?
ULK1 primary: -28; ASK1 primary: 29

How did CN(C)c1cccc(Nc2nccc(NCc3cccc(C(F)(F)F)c3)n2)c1 do in these assays?
ULK1 primary: -1; ASK1 primary: 43*; AlphaScreen intf: >16

How did COc1cccc(OCc2nc3ccc(-c4ccnc(N)n4)cc3[nH]2)c1 do in these assays?
ULK1 primary: 62*; ASK1 primary: 10

What do the screens show for `FC(F)(F)c1ccc(Cn2cnc3c(Nc4ccc(N5CCOCC5)cc4)nc(N4CCN(Cc5ccc6c(c5)OCO6)CC4)nc32)cc1`?
ULK1 primary: -16; ASK1 primary: 48*; AlphaScreen intf: >20

Results for Cc1cnc(N2CCC(N3CCOCC3)CC2)nc1NCc1nc2ccccc2[nH]1 ?
ULK1 primary: 13; ASK1 primary: 4

Results for COc1ccc(CCNc2ccnc(Nc3ccccc3)n2)cc1 ?
ULK1 primary: 0; ASK1 primary: 5

What do the screens show for `Oc1cccc2c1CC=CC2`?
ULK1 primary: 10

What do the screens show for `COc1cc(Nc2nc(NCc3ccc4c(c3)OCO4)nc3nc[nH]c23)cc(OC)c1OC`?
ULK1 primary: -14; ASK1 primary: 21

How did COc1cc(Nc2nc(N3CCc4ccccc4C3)nc3c2ncn3C(C)C)cc(OC)c1OC do in these assays?
ULK1 primary: -2; ASK1 primary: 40*; AlphaScreen intf: >20

How did CCN(CC)C(=O)C1CCCN(c2nc(Nc3ccc(N4CCOCC4)cc3)c3ncn(CCN4CCCC4=O)c3n2)C1 (stereo not given) do in these assays?
ULK1 primary: 2; ASK1 primary: 3

How did c1ccc(-n2cnc3c(Nc4ccc(N5CCOCC5)cc4)nc(Nc4ccc(-n5ccnc5)cc4)nc32)cc1 do in these assays?
ULK1 primary: 17; ASK1 primary: -5

How did c1ccc2c(-c3nccc(Nc4ccc(N5CCOCC5)cc4)n3)csc2c1 do in these assays?
ULK1 primary: -8; ASK1 primary: 38*; AlphaScreen intf: >22

What do the screens show for `Cc1[nH]ncc1-c1ccc(NC(=O)C2COc3ccc(F)cc3C2)c(N(C)CCN(C)C)c1` (stereo not given)?
ULK1 primary: 2; ASK1 primary: -6

Results for CCNC(=O)c1ccc2c(c1)CC(c1nc3ccc(-c4ccnc(N)n4)cc3[nH]1)CO2 (stereo not given) ?
ULK1 primary: -1; ASK1 primary: 11

Results for COc1cccc2c1OCC(c1nc3ccc(-c4ccnc(N)n4)cc3[nH]1)C2 (stereo not given) ?
ULK1 primary: -2; ASK1 primary: -3

Results for CCNc1nc(Nc2cc(OC)c(OC)c(OC)c2)c2ncn(C(C)C)c2n1 ?
ULK1 primary: -21; ASK1 primary: 8

Results for COc1cc2nc(Nc3cccc(N(C)C)c3)nc(NCc3cccc(C(F)(F)F)c3)c2cc1OC ?
ULK1 primary: -15; ASK1 primary: 38*; AlphaScreen intf: inactive

How did CN(C)CCNc1onc(-c2ccnc(Nc3ccc(N4CCOCC4)cc3)c2)c1-c1ccc(F)cc1 do in these assays?
ULK1 primary: 14; ASK1 primary: 33

How did CC(=O)Nc1ccc(Nc2nc(Nc3ccc4ncccc4c3)nc3c2ncn3C(C)C)cc1 do in these assays?
ULK1 primary: 34; ASK1 primary: -8

What do the screens show for `Cc1ccc(-c2cccc3cnc(Nc4ccc(-n5cnc(C)n5)cc4)nc23)cn1`?
ULK1 primary: 20; ASK1 primary: 39*; AlphaScreen intf: >19

Results for FC(F)(F)c1ccc(Cn2cnc3c(Nc4ccc5c(c4)OCO5)nc(NC4CCN(Cc5ccccc5)CC4)nc32)cc1 ?
ULK1 primary: 15; ASK1 primary: 46*; AlphaScreen intf: >20

Results for O=C1CCCN1CCn1cnc2c(NCCc3ccc(O)cc3)nc(NC3CCN(Cc4ccccc4)CC3)nc21 ?
ULK1 primary: 1; ASK1 primary: 10
